The structures appear in SMILES notation. The campaign covered roughly 340,000 compounds. About 990 (0.29%) were called active. No stated cut-off is given here; in the data, active means activation above about 18%; inactive means the rest. The sample as a whole holds a higher share of actives than the screen did.

The assay deals with Mu-type opioid receptor (Homo sapiens) + Delta-type opioid receptor (Homo sapiens) (UniProt P35372+P41143). Nature of the assay: inducers of mu-delta opioid receptor heterodimers – cell-based, luminescence, primary screen (AID 504326).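 Further: 0% = vehicle-treated cells and 100% = reference agonist.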 The conditions noted are these: cells, OPRM1-OPRD1 heterodimerization, at 9.3 µM, stronger effect = higher value.
Chain of Mu-type opioid receptor (Homo sapiens) + Delta-type opioid receptor (Homo sapiens) (P35372 whole entry, looked up): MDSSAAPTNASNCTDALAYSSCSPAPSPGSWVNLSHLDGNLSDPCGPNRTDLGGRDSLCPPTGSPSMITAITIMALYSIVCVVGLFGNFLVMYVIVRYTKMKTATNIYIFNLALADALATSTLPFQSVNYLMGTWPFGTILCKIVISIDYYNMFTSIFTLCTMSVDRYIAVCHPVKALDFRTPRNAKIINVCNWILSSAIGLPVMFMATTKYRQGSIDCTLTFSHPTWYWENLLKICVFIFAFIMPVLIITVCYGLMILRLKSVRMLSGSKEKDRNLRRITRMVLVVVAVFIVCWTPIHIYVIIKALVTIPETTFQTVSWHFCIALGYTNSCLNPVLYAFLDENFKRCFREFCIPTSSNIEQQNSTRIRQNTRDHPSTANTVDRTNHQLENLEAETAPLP
Chain of Mu-type opioid receptor (Homo sapiens) + Delta-type opioid receptor (Homo sapiens) (P41143 whole entry, looked up): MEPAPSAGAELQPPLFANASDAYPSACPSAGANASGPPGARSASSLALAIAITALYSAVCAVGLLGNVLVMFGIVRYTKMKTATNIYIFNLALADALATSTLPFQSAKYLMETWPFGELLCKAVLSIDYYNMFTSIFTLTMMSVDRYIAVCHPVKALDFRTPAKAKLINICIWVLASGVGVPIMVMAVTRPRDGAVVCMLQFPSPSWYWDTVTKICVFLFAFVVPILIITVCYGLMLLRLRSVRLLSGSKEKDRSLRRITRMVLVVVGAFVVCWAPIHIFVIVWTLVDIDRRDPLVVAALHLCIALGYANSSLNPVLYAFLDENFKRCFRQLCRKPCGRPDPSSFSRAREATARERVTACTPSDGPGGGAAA
Take `Clc1ccc(C2[C@H]3CN(CC4CCCCC4)[C@H](c4ccccc4)C34CC2(c2cccnc2)C4)cn1` (stereo not given in full): the activation was -1.67% (inactive).
Turning to `N#CC(C(=O)c1ccc(S(=O)(=O)N2CCCCCC2)cc1)c1nc2ccccc2[nH]1` (stereo not given), the activation was 24.1% (active).
Next, `FC(F)(F)c1ccc2nnc(-c3c(Cl)cccc3Cl)n2c1`: -0.01% (inactive); `O=C1c2cccc3c([N+](=O)[O-])ccc(c23)C(=O)N1CC1CCCO1` (stereo not given): 2.93% (inactive).
On to `CC1(C)C(C=C(Cl)Cl)C1C(=O)N(Cc1ccc(Cl)cc1)C1CCS(=O)(=O)C1` (stereo not given), for which the activation was 0.69% (inactive).
Next, `Cc1ccc(NC(=O)COc2ccc(/C=C3/NC(=O)NC3=O)cc2)cc1`: 2.37% (inactive); `CCOC(=O)c1ccccc1OC(=O)Oc1ccccc1C(=O)OCC`: -2.83% (inactive).
Take `COc1ccc(SC[C@H](Cc2ccccc2)N2CCN(CCc3ccccc3)CCC2=O)cc1`: the activation was 26.4% (active).
With `Cc1ccc2cccc(O)c2[n+]1[O-]` the figure was 4.35% (inactive); with `Cc1ccc(C(=O)NCC(c2cccs2)N(C)C)cc1S(=O)(=O)N1CCOCC1` (stereo not given), 7.26% (inactive).
On to `Cc1ccc(CN(C(=O)c2sc3ccccc3c2Cl)C2CCS(=O)(=O)C2)cc1` (stereo not given), for which the activation was 26.2% (active).
As to `C=CCOc1c2ccc(C(=O)N(CC)c3ccc(OC)cc3)cc2nn1C`, the activation is 0.36% (inactive).
On to `CC(C)NS(=O)(=O)c1ccc(NC(=O)C2CCCCC2)cc1`, for which the activation was -1.18% (inactive).
As to `COCC(=O)Nc1ccc(Br)cc1`, the activation is -3.01% (inactive).
With `CCOc1ccc(NC(=O)CCS(=O)(=O)c2cccc3nsnc23)cc1` the figure was -1.59% (inactive); with `CN(C)c1ccc(/C=C2\NC(=S)N(Cc3ccccc3)C2=O)cc1`, 0.84% (inactive); with `O=C(CCl)N(Cc1cccc([N+](=O)[O-])c1)c1cccc(Cl)c1`, 31.3% (active).
With `O=C(NCCc1ccc2c(c1)OCCO2)c1cc2ccccc2o1` the figure was -0.68% (inactive).
Next, `CS(=O)(=O)N(C(=O)NC(=O)NC1CCS(=O)(=O)C1)C1CCCCC1` (stereo not given): 1.27% (inactive); `O=C(/C=C/c1cnc2ccccc2n1)NC1CCCCCC1`: -1.86% (inactive).
On to `O=C(Nc1ccc(OC(F)(F)F)cc1)c1ccc2c(c1)no[n+]2[O-]`, for which the activation was 22% (active).
With `Cc1ccc(OCCCC(=O)Nc2ccc(S(=O)(=O)Nc3cc(C)nc(C)n3)cc2)cc1` the figure was 0.21% (inactive); with `COCCCNc1nc2c(-c3cccc(C(F)(F)F)c3)nnn2c2ccccc12`, -0.55% (inactive).
Next, `CC(=O)N1CCN(C(=O)C2(NC(=O)Nc3ccc(C)cc3)CCCCC2)CC1`: -2.72% (inactive); `O=C(CSc1nc2ccccc2[nH]1)N/N=C/C=C\c1ccccc1[N+](=O)[O-]`: -1.78% (inactive).
Next, `COc1ccc(NC(=O)CN2C(=O)COc3ccc(S(=O)(=O)N4CCOCC4)cc32)c(OC)c1`: -1.21% (inactive); `COc1ccc(CSc2nnnn2-c2ccc(C(=O)O)cc2)cc1`: -1.43% (inactive); `Nc1ccc(C(=O)Nc2ccccc2N)cc1`: 2.04% (inactive).
`Cc1ccc(NC(=O)c2oc(=O)c3ccccc3c2-c2ccccc2)c(C)c1`: the activation was -0.43% (inactive).
Next, `CN(CC(=O)Nc1ccc(Cl)cc1)C(=O)c1ccc(COc2ccccc2)cc1`: 22.2% (active); `CC(C)(C)NS(=O)(=O)c1ccc(NC(=O)C2CCCO2)cc1` (stereo not given): 0.39% (inactive); `C=CCN(C(=O)c1cc(C)cc(C)c1)C1(C(=O)Nc2ccccc2)CCN(C(C)C)CC1`: 0.59% (inactive).
Take `CC(=O)CSc1nc(CCc2ccccc2)c(C#N)c(=O)[nH]1`: the activation is -2.33% (inactive).
Regarding `O=C(NCCc1ccccc1)c1c[nH]c2ccc(F)cc2c1=O`, the activation was -1.1% (inactive).
For `CC(C)CC(=O)N=C1SC2CS(=O)(=O)CC2N1CCc1ccccc1` (stereo not given), the activation was -2.17% (inactive).
With `Cc1ccn(C(CC(=O)c2ccc(Br)cc2)C(=O)O)n1` (stereo not given) the figure was -1.91% (inactive).
In the case of `Nc1c(Cl)cc(S(N)(=O)=O)cc1S(N)(=O)=O`, the activation is -5.23% (inactive).
On to `O=C(NCc1cn2ccsc2n1)Nc1cccc(Cl)c1`, for which the activation is -4.06% (inactive).
Regarding `CN(Cc1ccccc1)C(=O)c1ccc(COc2ccccc2)cc1`, the activation is 1.93% (inactive).
As for `O=C(NC1CCC(O)CC1)c1ccc(S(=O)(=O)NCc2ccco2)cc1` (stereo not given), the activation is -2.16% (inactive).
In the case of `CC(c1cccnc1)N(CCN(C)C)C(=O)Nc1ccc(Cl)c(Cl)c1` (stereo not given), the activation was 35.5% (active).
As to `CC(OC(=O)/C=C/c1ccccc1)C(=O)Nc1ccc(C(N)=O)cc1` (stereo not given), the activation was 34.1% (active).
For `COC(=O)C1=NNC2(c3ccc(C)cc3)C(=O)N(c3cccc(C)c3C)C(=O)C12` (stereo not given), the activation was -4.85% (inactive).
In the case of `CN(C)C(CNC(=O)c1cc2ccccc2o1)c1ccccc1` (stereo not given), the activation was 197% (active).
Next, `C=C(C)COc1ccc(-c2nc(N)ncc2-c2ccccc2OC)c(O)c1`: 5.76% (inactive).
With `COCCNC(=O)C(c1ccc(C)cc1)N(C(=O)CCC(=O)Nc1ccccn1)c1cccc(C)c1` (stereo not given) the figure was -0.25% (inactive).
Next, `Cc1ccc(C2C(C#N)C(C#N)N3CCCN23)cc1` (stereo not given): 0.61% (inactive); `O=C1CC[C@H](O)CCN1[C@H](CSc1ccc(Br)cc1)Cc1ccccc1`: -1.02% (inactive); `C/C=C/C=C/C(=O)O`: -2.37% (inactive).
For `CCCOc1ccc(C(=O)C(CCC(CNCC)C(=O)c2ccc(OCCC)cc2)CNCC)cc1` (stereo not given), the activation was 11.1% (inactive).
With `CCOC(=O)CC(NC(=O)C1c2ccccc2Oc2ccccc21)c1ccc(C)cc1` (stereo not given) the figure was -2.87% (inactive).
As to `C[C@H]1CC[C@]2(O[C@@H](CCO)C[C@@H](O)[C@@H]2O)O1`, the activation is 3.63% (inactive).
With `CCc1ccc(C(CNc2nc(C(F)(F)F)nc3ccccc23)N(C)C)cc1` (stereo not given), the activation was 81.6% (active).
Next, `C#CC(CCN1CCCCC1)(OC)c1ccccc1` (stereo not given): -1.1% (inactive).
For the compound `O=C(NCc1ccc(Cl)c(Cl)c1)c1cccnc1`, the activation was 0.81% (inactive).

For the origin of these results see PubChem BioAssay AID504326 (The Scripps Research Institute Molecular Screening Center, 2011).
